From PubChem BioAssay AID686978 (National Center for Advancing Translational Sciences (NCATS), 2013)
Several values for one entry are separate records, joined by “and”; a condition that tells them apart may be missing. Equal entries are not always repeated. About 64,000 (15%) of roughly 420,000 compounds were called active. Inconclusive results (about 27%) are left out. Not all results are given here. Unmarked numbers belong to inactive results. Calls follow the shape of the dose curve; as a rule, active = well fitted inhibition curve with a large enough effect; inconclusive = small, poorly fitted or top-dose-only effect; inactive = flat fitted curve, though single readings scatter.

Assay: qHTS for Inhibitors of human tyrosyl-DNA phosphodiesterase 1 (TDP1): qHTS in cells in absence of CPT; also: nearly all actives have a fitted effect of over 55% in size
Details: DT40 Tdp1-/- hTDP1 cells, no CPT, ATP luminescence, 48 h; activity change, negative = growth inhibition: at 46.2 µM (top of the series)
Summary of the method: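 Seeded 400 DT40-hTDP1 cells/well (vehicle DMSO, no 20 nM CPT); pinned compounds; ≥48 hr at 37 °C; CellTiter-Glo luminescence as viability measure.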
% is scaled to controls: 0 for no effect and ±100 for the full control effect; potency is read from the fitted curve at half-maximal effect.

Structure (SMILES) | activity change, negative = growth inhibition [%] | Potency
O=C(CCNc1n[nH]c(=O)[nH]c1=O)N/N=C\c1ccc(Br)cc1 | 0.678 | –
COC(=O)C[C@H]1C[C@@H]2c3cc(NC(=O)Nc4ccccc4)ccc3O[C@@H]2[C@@H](CO)O1 | -11.5 | –
CN1CCN(C2(CNC(=O)COc3ccc(C(C)(C)C)cc3)CCCCC2)CC1 | – | 18.4 µM (active)
CSc1ccc(S(=O)(=O)NCc2ccc(Cl)cc2)cc1 | -14.2 | –
C=CCn1cc(Cl)cc(C(=O)Nc2ccccc2)c1=O | 7.08 | –
O=C(c1ccc2c(c1)C(=O)N(Cc1ccncc1)C2=O)N1CCN(S(=O)(=O)c2ccc(OC(F)(F)F)cc2)CC1 | -20 | –
CC(C)NC(=O)c1ccccc1S(=O)c1ccccc1C#N (stereo unspecified) | -23.9 | –
COc1cc2c(cc1OC)C(=O)NCC(C)(C)O2 | -7.76 | –
CN(CC(O)COc1ccc(S(=O)(=O)N2CCOCC2)cc1Cl)C1CCCCC1 (stereo unspecified) | -2.06 | –
O=C(COC(=O)CSc1nnc(-c2ccc(Cl)cc2)o1)Nc1cc(Cl)cc(Cl)c1 | -9.27 | –
CC[C@]12c3[nH]c4ccc(OC)cc4c3CCN1C(=O)C(CC(=O)NCCN1CCOCC1)C[C@@H]2C(=O)N1CCN(C(=O)C2CC2)CC1 (stereo partly specified) | -4.6 | –
COc1ccc(N2CCN(C(=O)Cn3cnc4sc(C)c(S(=O)(=O)N5CCOCC5)c4c3=O)CC2)cc1 | – | 18.4 µM (active)
CCCOc1ccccc1C1CC(=O)Nc2cc3c(cc21)OCO3 (stereo unspecified) | – | 1.84 µM (active)
CC(C)(C)n1nc2c(c1NC(=O)c1cc3ccccc3o1)CSC2 | -14.3 | –
NC(=O)N/N=C\c1cccs1 | 3.85 | –
Nc1nnnn1/N=C/c1cc([N+](=O)[O-])ccc1O | -19 | –
COc1cc(NC(=O)c2cccnc2SC)cc(OC)c1 | -9.43 | –
COc1ccc(-n2nnnc2SCC(=O)Nc2ccccc2)cc1 | -28.3 | –
C/C(=N/NC(=O)CSc1ccccn1)c1ccc([N+](=O)[O-])cc1 | 2.71 | –
O=C(Nc1nc2c(F)cc(F)cc2s1)C1COc2ccccc2O1 (stereo unspecified) | -25.4 | –
CCCCN(C=O)c1c(CC)nc2c(OCCC3CCCCC3)cccn12 | – | 9.2 µM (active)
COc1ccccc1NC(=O)Cn1cnc2ccc(S(=O)(=O)N3CCC(C)CC3)cc2c1=O | – | 23.1 µM (active)
Cc1cc([N+](=O)[O-])ccc1NC1CCCC1 | 1.28 | –
COc1ccccc1-c1cc(C(F)(F)F)nc(S(=O)(=O)CCCC(=O)Nc2cc(C)ccc2O)n1 | -16.7 | –
O=C(NCc1ccccc1)c1onc(CSc2ccncc2)c1C(=O)NCc1ccccc1 | -12.6 | –
O=C(CSc1ncn[nH]1)Nc1nsc(-c2ccccc2)n1 | -15.2 | –

Structure (SMILES) | activity change, negative = growth inhibition [%] | Potency
CCOC(=O)c1c(-c2ccccc2)oc2ccc(OCC(=O)NN)cc12 | 1.78 | –
COc1ccc(Cc2nnc(N/N=C/c3ccccc3O)[nH]c2=O)cc1OC | – | 0.0206 µM (active)
COc1cccc(NC(=O)c2nn(-c3ccc(OC)cc3OC)c(=O)c3ccccc23)c1 | -1.05 | –
O=C(COc1ccc([N+](=O)[O-])cc1)Nc1cccc(C(=O)Nc2ccccc2C(=O)O)c1 | 10.7 | –
Cc1ccc2c(c1)C1CN(C)CCC1N2C(=S)Nc1ccc(Cl)cc1Cl (stereo unspecified) | 0.632 | –
O=C(N/N=C/c1ccc(O)cc1)/C(=C/c1ccc([N+](=O)[O-])cc1)NC(=O)c1ccccc1 | -11.1 | –
CN(O)C(=S)c1ccccc1 | – | 0.164 µM (active)
CCOC(=O)[C@H]1[C@H]2COc3ccc(OC)cc3[C@@H]2N2C(=O)c3ccc(F)cc3NC(=O)[C@@]12C | -17.3 | –
O=C(N/C(=C\c1ccc([N+](=O)[O-])cc1)C(=O)N1CCCCC1)c1ccco1 | -17.8 | –
COc1ccc(C2CC(c3cccs3)=NN2C(=O)CCC(=O)O)cc1OC (stereo unspecified) | 3.1 | –
Cc1ccc(C)c(NC(=S)NNC(=O)c2csc(C)c2)c1 | – | 18.4 µM (active)
COc1ccc(NC(=O)Nc2ccc3c(c2)C(=O)N([C@H](C)CO)C[C@H](C)[C@@H](CN(C)C(=O)Nc2ccc4c(c2)OCO4)O3)cc1 | -10 | –
Cc1nc2c(C(=O)NCc3ccc4c(c3)OCO4)c[nH]n2c(=O)c1Cc1ccccc1F | 12.6 | –
COc1ccc(-c2[nH]ncc2CN(C)Cc2cccnc2)c(F)c1 | -19.9 | –
CCCCCNC(=O)Cc1ccc(OC)cc1 | -23 | –
COc1ccc(/C=C2/SC(=O)N(CCCCCC(=O)Nc3ccccc3C(=O)O)C2=S)cc1 | -28 | –
COc1ccc(NC(=O)C2C3CCC(O3)C2C(=O)O)cc1OC (stereo unspecified) | 21.9 | –
Cc1cc(C(=O)CC#N)c(C)n1-c1c(C)n(C)n(-c2ccccc2)c1=O | 8 | –
O=C(Nc1ccc2c(c1)[C@@H]1C[C@@H](CC(=O)N3CCCCC3)O[C@@H](CO)[C@@H]1O2)NC1CCCCC1 | -20.2 | –
COc1nc(NC2CCCCC2)nc(N2CCCCCC2)n1 | – | 12.6 µM (active)
CCOC(=O)c1cccc(NC(=O)CCOc2ccccc2)c1 | -11.2 | –
CCOC(=O)N1CCN(C(=O)c2cc3c(ccc4ccccc43)oc2=O)CC1 | -24.1 | –
Cn1cc(CCC(=O)N2CCCC(C(=O)c3ccc(C(C)(C)C)cc3)C2)cn1 (stereo unspecified) | – | 20.6 µM (active)
O=C(Nc1ccccc1Cl)c1ccccc1S(=O)(=O)c1ccccc1[N+](=O)[O-] | -2.25 | –
COc1ccc(CN2C(=O)C(CC(=O)NCCN3CCOCC3)CC(C(=O)N(C(C)C)C(C)C)=C2C)cc1 (stereo unspecified) | -2.68 | –
CCOC(=O)CN1CC23C=CC(O2)C(C(=O)Nc2ccc(F)cc2)C3C1=O (stereo unspecified) | 3.97 | –

Structure (SMILES) | activity change, negative = growth inhibition [%] | Potency
CC(C)[C@H](NC(=O)N1CCn2c1nc1ccccc12)C(=O)NCc1ccc2c(c1)OCO2 | -15.7 | –
COc1ccccc1-c1cc(C(=O)NCCCn2ccnc2)no1 | -15.1 | –
COC(=O)c1cnc(Nc2cc(C)ccc2OC)c2ccccc12 | 2.44 | –
Cc1nn(C)cc1C(=O)NNC(=S)Nc1ccc(Cl)cc1 | -3.84 | –
Cc1ccc(C(=O)Nc2nc(N)n(-c3ccccc3)n2)cc1 | -12.3 | –
O=[N+]([O-])c1cccc(/C([O-])=C(/C(=S)Nc2ccccc2F)[n+]2ccccc2)c1 | 2.94 | –
CCOC(=O)C1CCN(Cc2nnc(-c3cccc(Br)c3)o2)CC1 | -4.65 | –
Cc1n[nH]c(=O)c2c(NC(=O)COC(=O)c3ncc(Cl)c(Cl)c3Cl)oc(C)c12 | 6.05 | –
C/C(=N\NS(=O)(=O)c1ccc(Cl)cc1)c1ccc(NC(=O)c2ccco2)cc1 | -12.3 | –
CSCC[C@H](NC(=O)NC1CCCC1)C(=O)O | – | inactive
O=C(Nc1ccn(Cc2ccccc2F)n1)c1ccc(COc2ccc(Cl)cc2Cl)o1 | – | 25.9 µM (active)
O=C(NCc1cccc(C(F)(F)F)c1)c1cccc(S(=O)(=O)N2CCN(Cc3ccccc3)CC2)c1 | – | 18.4 µM (active)
CC1CN(C(=O)c2ccccc2NS(=O)(=O)c2cccc([N+](=O)[O-])c2)CC(C)O1 (stereo unspecified) | -6.58 | –
Cc1cc(C)c2c3c(sc2n1)C(c1ccccc1)C(C#N)=C(N)O3 (stereo unspecified) | -23 | –
COc1ccc(-n2c(CNC(=O)c3cc(C(F)(F)F)ccc3Cl)nnc2SC)cc1 | -15.9 | –
Cc1ccc(NC(=O)Cn2nnc(C(=O)NCc3ccco3)c2N)c(C)c1 | 7.88 | –
O=C(NCc1ccco1)c1nn2cccnc2c1Cl | -1.24 | –
COC(=O)c1cc(NC(=O)C2C3C=CC(C3)C2C(=O)O)cc(C(=O)OC)c1 (stereo unspecified) | 3.17 | –
O=C(NNC(=O)C1CCCC1)c1ccc(F)cc1 | -16.6 | –
Cc1cccc(CCNS(=O)(=O)c2ccc3c(c2)NC(=O)CO3)c1 | -17.4 | –
CNC(=S)N/N=C/c1ccc(OCc2ccccc2)c(Br)c1 | – | 10.3 µM (active)
CCOC(=O)N1CCC(NC(=O)CCc2cn(C)c3ccccc23)CC1 | -15.3 | –
COC(=O)C1=C(C)N=C2SC(C)C(=O)N2C1/C=C/c1ccccc1 (stereo unspecified) | -13.3 | –
O=C(CSC1CC(=O)N(CCc2ccccc2)C1=O)Nc1ccc(Cl)cc1 (stereo unspecified) | -19.9 | –
CCCCc1c(-c2ccc(Br)cc2)ncn1CCc1ccccc1OC | – | 1.3 µM (active)
C=CCn1c(N)cc(=O)nc1SCC(=O)Nc1cccc2ccccc12 | -7.69 | –

Structure (SMILES) | activity change, negative = growth inhibition [%] | Potency
O=C(NCC(F)(F)F)Nc1nnc(C(F)(F)F)s1 | -29.8 | –
O=S(=O)(O)CCN1CCOCC1 | -6.34 | –
O=C(NC1CCCCC1)c1cc(C2CC2)on1 | 15.4 | –
COc1ccc(C(CNC(=O)c2cc3c(s2)CCCC3)N2CCOCC2)cc1 (stereo unspecified) | 0.592 | –
CCCS(=O)(=O)N1CCCC(C(=O)NCCN2CCCCC2C)C1 (stereo unspecified) | 9.41 | –
CCOC(=O)c1c(N)n(-c2cccc(C)c2C)c2nc3ccccc3nc12 | 4.77 | –
Cc1ccc(Cl)cc1-c1ccc(/C=N/n2cnnc2)o1 | -2.4 | –
COc1ccc(C(CCNCc2ccccc2F)c2ccc(F)cc2)cc1 (stereo unspecified) | – | 13 µM (active)
Cc1ccc(S(=O)(=O)N2CCN(c3ncnc4ccccc34)CC2)cc1 | – | 820 nM (active) and 1.26 µM (active)
CC/C(O)=C1\C(=O)CC(C)(C)CC1=NCCc1nc2ccccc2[nH]1 | – | 20.6 µM (active)
Oc1ccc(/C=N/N(Cc2ccccc2)c2ccccc2)cc1 | 0.739 | –
CCOC(=O)N1CCC(Nc2c(NCCN3CCN(c4cccc(Cl)c4)CC3)c(=O)c2=O)CC1 | -11.3 | –
Fc1cccc(/C=N\N=C/c2cccc(F)c2)c1 | -7.48 | –
Cc1ccc(-n2c(-c3ccc(Cl)cc3)n[nH]c2=S)cc1 | -8.56 | –
COCCn1c(=O)c(-c2cccs2)nc2cncnc21 | -1.68 | –
N#Cc1cccc(-c2ccc3ncnc(NCc4cccs4)c3c2)c1 | – | 23.1 µM (active)
N#Cc1cccc(NC(=O)CN2CCCCCC2)c1 | – | inactive
Cc1cnc(NC(=O)CSc2nnc(-c3ccccc3)n2Cc2ccccc2)s1 | -22.3 | –
CCN(CC(=O)Nc1c(F)cccc1F)C(=O)c1ccc(-c2ccc(C(C)=O)cc2)o1 | -4.02 | –
O=c1ccn([C@@H]2O[C@H](COP(=O)(O)OP(=O)(O)OP(=O)(O)O)[C@@H](O)[C@H]2O)c(=O)[nH]1 | -7.87 | –
COc1cc(N2C(=O)CC3(CCCC3)CC2=O)cc(OC)c1OC | 2.17 | –
COC(=O)C[C@H]1C[C@@H]2c3cc(N(C)C)ccc3O[C@@H]2[C@H](CO)O1 | -5.35 | –
CCc1ccc2c(c1)cc(CN(C(=S)Nc1ccccc1Cl)C1CC1)c1nnnn12 | -20.9 | –
